Reference: PubChem BioAssay AID652042 (Broad Institute, 2013)
In all, about 1,100 compounds went through this assay and about 350 (32%) were called active. No rule for the calls is given here. Not all results are given here. Measured potencies and affinities stand elsewhere.

test: CEM21 lymphoblast cell cytotoxicity, dose response, cytotoxicity control for viral fusion inhibitor project, CellTiter-Glo luminescence, cherry-picked (AID 652042); conditions: CEM21 cells viability, CellTiter-Glo ATP luminescence, 24 h; series mostly up to 35 µM

| Structure (SMILES) | activity change, negative = cytotoxicity |
| --- | --- |
| CC(C)(C)c1ccc(-c2noc(CCC(=O)NCC3CCCO3)n2)cc1 (stereo not given) | inactive |
| O=C(c1cc(COc2cccc(C(F)(F)F)c2)on1)N1CCC(c2ccncc2)CC1 | inactive |
| CCCNC(=O)C[C@@H]1C[C@H]2c3cc(NC(=O)Cc4ccncc4)ccc3O[C@H]2[C@@H](CO)O1 | inactive |
| O=C(CCNC(=O)c1ccc(Br)cc1)NNC(=O)COc1ccccc1F | inactive |
| O=C(NCCc1ccccc1F)c1ccc2c(c1)OCCO2 | inactive |
| COc1ccc(NS(=O)(=O)c2ccc3c(c2)OCCO3)cc1OC | inactive |
| Nc1c(S(=O)(=O)c2ccccc2)cnc2c(-c3ccc(F)cc3)cnn12 | inactive |
| COC(=O)CNC(c1ccccc1)c1cc(C)ccc1NC(=O)CNC(=O)OCc1ccccc1 (stereo not given) | inactive |
| COc1ccc(C(C(=O)NC(C)(C)C)N(CCC(C)C)C(=O)CCC(=O)Nc2cc(C)on2)cc1 (stereo not given) | inactive |
| CCN(CC)c1nc(Nc2ccccc2)nc(Oc2ccc(=O)[nH]n2)n1 | inactive |
| COc1ccc2c(c1)OC[C@H]1[C@H]2N2C(=O)CN(Cc3ccc(C)cc3)C(=O)[C@@]2(C)[C@H]1c1ccccc1 | inactive |
| C[C@H]1NC(=O)[C@@]2(C)[C@H](c3ccccc3)[C@H]3COc4ccccc4[C@@H]3N2C1=O | inactive |
| Cc1ccc(-n2nc3c(c2NC(=O)c2ccco2)CS(=O)C3)cc1 (stereo not given) | inactive |
| C=CCN1C(=S)CC(c2ccccc2)=Nc2ccccc21 | inactive |
| O=C(c1ccc2c(c1)OCO2)N(CC1CCCO1)C1(C(=O)NC2CCCCC2)CCCCC1 (stereo not given) | inactive |
| CON(C)c1nc(OCCNC(=O)OCc2ccc(Cl)cc2C)nc(N(C)C)n1 | inactive |
| Cc1ccc(C(=O)NCc2ccccn2)cc1S(=O)(=O)N1CCCCC1 | inactive |
| Cc1ccc(S(=O)(=O)N2CCCCC2)cc1C(=O)NCCC1=CCCCC1 | inactive |
| O=S(=O)(NCC[C@@H]1CC[C@@H](NS(=O)(=O)c2ccccc2Cl)[C@H](CO)O1)c1ccc(Cl)cc1 | inactive |
| O=S(=O)(NCC[C@H]1CC[C@H](NS(=O)(=O)c2ccccc2Cl)[C@H](CO)O1)c1ccc(Cl)cc1 | inactive |

| Structure (SMILES) | activity change, negative = cytotoxicity |
| --- | --- |
| COc1cc(-c2nc3oc4ccccc4c(=O)c3c(=O)n2Cc2ccco2)cc(OC)c1OC | inactive |
| CCOC(=O)c1c(CSc2cccs2)n(C)c2cc(Br)c(O)c(CN(C)C)c12 | inactive |
| CCOC(=O)c1c(CSc2ccsc2)n(C)c2cc(Br)c(O)c(CN(C)C)c12 | inactive |
| CCN(CC)S(=O)(=O)c1ccc(NC2c3ccccc3C(=O)N2Cc2ccc3c(c2)OCO3)cc1 (stereo not given) | inactive |
| O=S(=O)(NCCc1csc(-c2cccnc2)n1)c1ccc(Cl)s1 | inactive |
| COc1cccc(/C=N/NC(=O)CC2C(=O)NN=C2C)c1O (stereo not given) | inactive |
| CC(C)(C)OC(=O)N1CCc2onc(-c3ccc(Br)cc3)c2C1=O | inactive |
| C=CC[n+]1c(-c2ccc(C)cc2)csc1NNC(=O)Nc1ccccc1 | 1.1% [at 8 µM] (inactive) |
| COc1ccc(C(C)=O)cc1CC1(C)C(=O)Nc2ccc(-c3ccccc3OC)cc21 (stereo not given) | inactive |
| COc1cc(OCC(=O)NC(C)C)cc2c1C(=O)O[C@@H](C)CCCC(=O)CCCCC2 | inactive |
| CSc1cccc(N2CC(C(=O)Nc3cccc(S(=O)(=O)N4CCCC4)c3)CC2=O)c1 (stereo not given) | inactive |
| CSc1ccc(CN(C)C(=O)c2cccc(S(=O)(=O)N3CCN(Cc4ccccc4)CC3)c2)cc1 | inactive |
| COc1cc(NC2c3ccccc3C(=O)N2Cc2ccc3c(c2)OCO3)cc(OC)c1OC (stereo not given) | inactive |
| O=C(NC12CC3CC(CC(C3)C1)C2)OCCNC1CCCCC1 | inactive |
| O=C1CCCC2=C1C(c1cccs1)Nc1ccccc1N2 (stereo not given) | inactive |
| CC[C@]1(C(=O)OC)[C@H]2C(=O)N(Cc3ccccc3)C(=O)[C@H]2[C@H]2CN=C(SCc3ccc(C#N)cc3)N21 | inactive |
| CCOc1ccc(NS(=O)(=O)c2ccc(C(=O)N(C)CCc3ccc(OC)c(OC)c3)cc2)cc1 | inactive |
| CC(C)C[C@@H](CN(C)N=O)N(C[C@H](Cc1ccccc1)N(CCc1ccccc1)N=O)N=O | inactive |
| CCc1nc2ccc(C(=O)N3CCN(C(=O)c4ccco4)CC3)cn2c1N(C)Cc1ccc(OC)cc1 | inactive |
| C[C@@]12C(=O)N(Cc3ccccc3)CC(=O)N1[C@H]1c3ccccc3OC[C@@H]1[C@@H]2c1ccccc1 | inactive |

| Structure (SMILES) | activity change, negative = cytotoxicity |
| --- | --- |
| O=S1(=O)c2c(cccc2N2CCCCC2)O[C@H](COCc2ccccc2)CN1C1CC1 | inactive |
| COc1ccc(CCNC(=O)C2CCCN(Cc3nc(-c4cccc(Cl)c4)oc3C)C2)cc1OC (stereo not given) | inactive |
| Cc1oc(-c2ccc(Cl)cc2)nc1CN1CCCC(C(=O)NCc2cccnc2)C1 (stereo not given) | inactive |
| Nc1cc(-c2ccccc2)nn1S(=O)(=O)c1ccc(F)cc1 | inactive |
| c1cnc2ccc(C(c3nnnn3C3CCCCC3)N3CCCCC3)cc2c1 (stereo not given) | inactive |
| c1ccc(CNc2ncnc3ccccc23)cc1 | inactive |
| C=CCNc1ncnc2ccc(Br)cc12 | inactive |
| CCN(C[C@H]1N[C@@](C)(C(=O)OC)[C@H]2C(=O)N(Cc3ccccc3)C(=O)[C@@H]12)S(=O)(=O)c1ccc(C(C)(C)C)cc1 | inactive |
| CC1(Cc2ccc(Cl)cc2)C(=O)Nc2ccc(-c3cccnc3)cc21 (stereo not given) | inactive |
| O=C(CNc1ccc(F)cc1)c1ccccc1 | inactive |
| O=C(CCCCn1c(=O)[nH]c2ccccc2c1=O)N1CCN(c2cccc(C(F)(F)F)c2)CC1 | inactive |
| COc1cccc(Cl)c1NC(=O)N1CCc2c([nH]c3ccccc23)C1C(F)(F)F (stereo not given) | inactive |
| COc1ccc(N2CCN(C(=O)C3CCC(Cn4c(=S)[nH]c5ccccc5c4=O)CC3)CC2)cc1 (stereo not given) | inactive |
| CC(C)CCSc1nc(N)c(C#N)cc1C#N | inactive |
| COC(=O)C1(C(=O)OC)C[C@H](c2ccc(OC)cc2)N(Cc2ccccc2OC)[C@@H]1c1cccs1 | inactive |
| COc1ccc(CNc2ncnc3ccccc23)cc1 | inactive |
| CC(C)(C)c1ccc(C(=O)Nc2ccc(CC(=O)O)cc2)o1 | inactive |
| Cc1nn(C)c(C)c1CN(C)S(=O)(=O)c1ccc2ccccc2c1 | inactive |
| CS(=O)(=O)N(Cc1ccc(Cl)cc1)c1ccc(C(=O)NCCC2=CCCCC2)cc1 | inactive |
| Cc1ccc2c(c1)c1c3n2CCN(CC(N)=O)C3CCC1 (stereo not given) | inactive |
